Screening results deposited in PubChem BioAssay by National Center for Advancing Translational Sciences (NCATS).
Shown are actives, neighbours in structure and some others; about 8% of the full set was active somewhere.
SARS PLP yeast: inhibitors of SARS-CoV papain-like protease in yeast; S. cerevisiae expressing SARS-CoV PLpro, growth rescue; Potency, µM (highest dose often 32.9 µM), without a hit: top-dose activity, positive = growth rescue, actives largely listed as activators; 330,000 tested, 0.19% active; AID 485353; calls by dose curve; further: potency means the concentration at half of the fitted maximal effect; 0% is about no effect; nearly all actives have a fitted effect of over 55% in size
HCMV inh: human cytomegalovirus inhibition; AID 1259415; activity change, negative = inhibition, % at 57.5 µM; HFF cells, HCMV-luciferase reporter, 72 h; hits give low values; 410,000 tested, 4.5% active; in the data active means activity change below about -60%; inconclusive means no clear call, values can overlap the other calls; inactive means above about -39%; further: on the % scale 0 is the no-effect control and ±100 the full control effect
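Cell-based, HFFs, 1000 cells/well, 16 h 37C; cpds in DMSO + HCMV-luc, MOI 1 PFU/cell; 72 h 37C; OneGlo luminescence after 5 min RT; norm. to buffer vs Salinomycin 10uM.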
MARV entry inh: inhibitors of Marburg virus binding or cell entry; Marburg virus pseudotyped entry inhibition, cell reporter; Potency, µM (doses to about 37.8 µM), for the others: top-dose activity change, negative = inhibition, most hits filed as inhibitors; 300,000 tested, 1.8% active; calls by dose curve; tested in HEK293 cells; further: potency means the concentration at half of the fitted maximal effect; on the % scale 0 is the no-effect control and ±100 the full control effect
FMDV antiviral: foot and mouth disease virus antiviral activity; FMDV antiviral cell-based qHTS; Potency, µM (doses to about 57.9 µM), without a hit: at the top dose activity change, negative = inhibition, usual class: inhibitors; 410,000 tested, 1.2% active; calls by dose curve; tested in HEK293T cells; further: read-out not given here; potency means the concentration at half of the fitted maximal effect; on the % scale 0 is the no-effect control and ±100 the full control effect; nearly all actives have a fitted effect of over 45% in size
LASV entry inh: inhibitors of Lassa virus binding or cell entry | Lassa virus pseudotype entry inhibition, cell reporter | Potency, µM (titrated, usually from 37.9 µM), for the others: at the highest dose activity change, negative = inhibition, actives largely listed as inhibitors | 300,000 tested, 1.2% active; calls by dose curve; tested in HEK293 cells; further: potency means the concentration at half of the fitted maximal effect; on the % scale 0 is the no-effect control and ±100 the full control effect; nearly all actives have a fitted effect of over 50% in size
HCV inhibitor: HCV inhibition. Huh7.5.1 HCVcc-Cre infection, luciferase reporter, 44 h. AID 651820. Potency, µM (doses to about 41.8 µM), inactives show top-dose activity change, negative = inhibition, hits mostly inhibitors. 340,000 tested, 3.4% active; active means well fitted inhibition curve with a large enough effect; inconclusive means small, poorly fitted or top-dose-only effect, or another doubt; inactive means no such curve, though single readings can be large or run the other way; further: potency means the concentration at half of the fitted maximal effect; on the % scale 0 is the no-effect control and ±100 the full control effect
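Infectious HCV cell culture screen: compound-treated cells (1,000/well, pre-plated 4 h) are infected with HCVcc-Cre at roughly 0.5 moi and grown 44 h. Infection is quantified by luciferase signal after 15 min substrate incubation at room temperature.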
Numbers without * were called inactive; [ ] = remark or other dose.

Screening COc1ccc(/C=C/C(=O)NCc2cn(C)nc2C)cc1COc1ccc(Cl)cc1Br returned SARS PLP yeast -3%, HCMV inh 12, MARV entry inh inconclusive, FMDV antiviral -8%, LASV entry inh inconclusive and HCV inhibitor inconclusive.
Screening CN(Cc1ccccc1)c1nc(N)c([N+](=O)[O-])c(Nc2cccc(F)c2)n1 returned SARS PLP yeast -3%, HCMV inh 44, MARV entry inh -6%, FMDV antiviral -20%, LASV entry inh -24% and HCV inhibitor 11µM*.
For CCOc1ccc(CNC(=O)C(C)n2nc(C)c3c(C)n(-c4ccccc4)nc3c2=O)cc1 (centres undefined) the results were SARS PLP yeast 1%, HCMV inh inconclusive, FMDV antiviral -24% and HCV inhibitor -29%.
Screening CCOC(=O)c1c(NC(=O)CSc2nnnn2-c2ccccc2)sc2c1CC(C)(C)NC2(C)C returned SARS PLP yeast 4%, MARV entry inh inconclusive, FMDV antiviral -26%, LASV entry inh inconclusive and HCV inhibitor -18%.
`COc1ccc(CNC(=O)CCCn2c(=O)c3cccn3c3ccc(F)cc32)cc1OC` gave HCMV inh -19, FMDV antiviral inconclusive and LASV entry inh -25%[46.1 µM].
`COC(=O)C1=C(C)N(Cc2ccccc2)C(=S)NC1c1cccc(C(F)(F)F)c1` (centres undefined) gave MARV entry inh -35%[14.2 µM].
Nc1ncc(-c2ccccc2)c(-c2ccc(O)cc2O)n1 was read as SARS PLP yeast 3%, HCMV inh -61*, MARV entry inh inconclusive, FMDV antiviral inconclusive, LASV entry inh 5%[46.1 µM] and HCV inhibitor inconclusive.
For O=C(CN1CCOCC1)N/N=C/c1ccco1 the results were SARS PLP yeast 1%, HCMV inh -20, MARV entry inh inconclusive, FMDV antiviral 12%, LASV entry inh 15% and HCV inhibitor 0%.
Screening COc1ccccc1-c1c(C)c(C)nc(N)c1C#N returned SARS PLP yeast 5%, HCMV inh -72*, MARV entry inh 17%, FMDV antiviral -1%, LASV entry inh 17% and HCV inhibitor 13%.
For COc1ccc(NC(=O)c2oc3ccccc3c2NC(=O)COc2ccc(F)cc2)c(OC)c1 the results were HCMV inh 0, MARV entry inh 0%[46.1 µM], FMDV antiviral -5% and LASV entry inh -6%[46.1 µM].
Screening COc1cccc(-c2nn(C)c3sc(C(=O)NCCc4cccc(C)c4)cc23)c1 returned HCMV inh -69*, MARV entry inh inconclusive, FMDV antiviral -26% and LASV entry inh inconclusive.
COc1ccc(-c2cc(C)nc(SCC(=O)c3cccc([N+](=O)[O-])c3)n2)cc1 was read as SARS PLP yeast -1%, HCMV inh 1, MARV entry inh 2%, FMDV antiviral 10%, LASV entry inh 5% and HCV inhibitor 16µM*.
For CC(C)(C)c1ccc(-c2nnc(SCC(=O)Nc3sc4c(c3C#N)CCCC4)o2)cc1 the results were SARS PLP yeast -18%, HCMV inh -102*, MARV entry inh inconclusive, FMDV antiviral 5%, LASV entry inh inconclusive and HCV inhibitor -16%.
C1CCC(C2C3=C(NC4NCNN42)C2=C(CCCC2)CCC3)CC1 (centres undefined) was read as MARV entry inh 9%.
Screening O=C(Nc1ccc(Cl)cc1)Nc1nnc(SCc2ccc(Cl)cc2)s1 returned SARS PLP yeast -29%, HCMV inh -18, FMDV antiviral inconclusive and HCV inhibitor 13%.
CCOC(=O)c1ccc2c(c1)nc(COc1ccc3ccccc3c1)n2CC was read as SARS PLP yeast 8%, HCMV inh -36, MARV entry inh 4.6µM*, FMDV antiviral -16%, LASV entry inh inconclusive and HCV inhibitor -21%.
Screening Cn1nnnc1Sc1ncnc2scc(-c3ccccc3)c12 returned SARS PLP yeast 1%, HCMV inh -67*, MARV entry inh 7.1µM*, FMDV antiviral 22µM*, LASV entry inh inconclusive and HCV inhibitor -3%.
`COc1ccc(N(CC(=O)Nc2ccc3c(c2)OCO3)S(=O)(=O)c2ccc(F)cc2)cc1` gave SARS PLP yeast 20%, HCMV inh -76*, MARV entry inh -7%, FMDV antiviral 24%, LASV entry inh -9% and HCV inhibitor inconclusive.
